Assay outcomes (PubChem BioAssay)
Eya2 phos inh = blocks the phosphatase activity of human Eya2. 330,000 compounds, 0.006% hits. recombinant Eya2, OMFP fluorescence dephosphorylation (OMFP is methylfluorescein phosphate). Potency, µM (series often up to 76.9 µM), for the others: at the highest dose activity, negative = inhibition, usual class: inhibitors. O00167; further: on the % scale 0 is the no-effect control and ±100 the full control effect
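Eya2 (0.2 uM) preincubated 10 min at ambient with compound, then OMFP substrate added at 50 uM; 10 min reaction in 50 mM HEPES pH 7.5, 50 mM NaCl, 5 uM MgCl2, 0.05% BSA, 1 mM DTT. Fluorescence read at Ex 485/Em 525 nm.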
PTAP TSG101 blk = blocks PTAP/TSG101 interaction to inhibit HIV-1 budding | AID 493005 | Fluorescence polarization, FITC-PTAP peptide / Tsg101 binding | 340,000 tested, under 10 active | Potency, µM (titrated, usually from 115 µM), without a hit: top-dose activity change, negative = inhibition, actives largely listed as inhibitors | Q99816; active means well fitted inhibition curve with a large enough effect in the main read-out, with a control signal flat, not every such curve was filed as active; inconclusive means small, poorly fitted or top-dose-only effect, or effect the other way, or a change in a side signal; inactive means no such curve, though single readings can be large or run the other way; further: % of control where 0% means no effect
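Fluorescence anisotropy tracks displacement of a FITC-tagged PTAP peptide (50 nM) from the Tsg101 binding domain (10 uM), following a 20 min room-temperature incubation at pH 7.5.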
USP2a inh = blocks human ubiquitin-specific protease USP2a; O75604; USP2 core, Ub-CHOP2 coupled fluorogenic reporter, 485/531; Potency, µM (doses to about 38.3 µM), for the others: at the highest dose activity change, negative = inhibition, hits mostly inhibitors; 330,000 compounds, 0.01% hits;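 further: plate controls were DMSO wells for no effect and full inhibition by NEM control for full effect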
Target sequence (O75604 whole entry, looked up): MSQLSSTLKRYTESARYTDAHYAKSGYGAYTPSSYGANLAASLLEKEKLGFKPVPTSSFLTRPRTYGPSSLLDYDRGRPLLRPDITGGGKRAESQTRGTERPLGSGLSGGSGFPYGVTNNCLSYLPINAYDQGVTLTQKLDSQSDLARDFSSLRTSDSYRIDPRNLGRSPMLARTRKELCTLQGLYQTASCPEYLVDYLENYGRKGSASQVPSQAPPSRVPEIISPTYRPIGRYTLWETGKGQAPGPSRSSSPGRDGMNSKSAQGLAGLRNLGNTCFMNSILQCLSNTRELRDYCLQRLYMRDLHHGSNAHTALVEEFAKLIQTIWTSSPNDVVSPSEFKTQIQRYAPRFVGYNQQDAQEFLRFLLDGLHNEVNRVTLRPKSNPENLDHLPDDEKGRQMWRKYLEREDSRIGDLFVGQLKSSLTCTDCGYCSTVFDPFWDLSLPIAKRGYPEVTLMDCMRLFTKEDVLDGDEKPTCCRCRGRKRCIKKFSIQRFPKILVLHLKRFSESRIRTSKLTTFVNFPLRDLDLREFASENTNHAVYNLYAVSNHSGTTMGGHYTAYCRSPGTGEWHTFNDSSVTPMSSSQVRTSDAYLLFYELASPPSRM
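USP2 core (10nM final) preincubated 30min RT with compound in 20mM Tris-HCl pH 8.0, 2mM CaCl2, 2mM beta-mercaptoethanol, 0.05% CHAPS; 25nM Ub-CHOP2 plus 25nM reporter substrate added, fluorescence (Ex485/Em531) read after 60min.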
ALOX12 inh = blocks human arachidonate 12S-lipoxygenase; P18054; purified 12hLO, xylenol orange hydroperoxide absorbance; Potency, µM (top dose mostly 108 µM), for the others: at the top dose activity change, negative = inhibition, hits mostly inhibitors; 580,000 compounds, 1.1% hits; AID 1671190; further: on the % scale 0 is the no-effect control and ±100 the full control effect
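Purified human 12hLO at 150 nM in 25 mM Hepes, 0.01% Triton X-100, pH 7.0, preincubated 15 min at room temperature with compound. Reaction started with 40 uM arachidonic acid, 30 min at room temperature. Hydroperoxide measured by Fe-xylenol orange, 573/405 nm absorbance ratio.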
The depositor's hits bear a star; u = inconclusive; x = no result given; ! = a repeat was not active; [ ] = dose if it differs, or a comment. Most compounds without a hit are left out; they make up all but 1.1% or so of the library. Unless noted, the call rests on the fitted dose curve; in most records, active means well fitted curve in the direction sought with a large enough effect; inconclusive means small, poorly fitted or top-dose-only effect, or another doubt; inactive means no such curve, though single readings can be large; an effect the other way counts as inactive or inconclusive. Potency means the concentration at half of the fitted maximal effect.

SMILES	Eya2 phos inh	PTAP TSG101 blk	USP2a inh	ALOX12 inh
CCC(C)c1ccc(Nc2nc(-c3ccc(S(=O)(=O)N4CCCC4)cc3)cs2)cc1 (stereo unspecified)	x	x	x	0%
CC(C)c1cccc(NC(=O)Cn2cccc2-c2nc(-c3ccc4c(c3)OCO4)no2)c1	x	x	x	1%
Cc1ccc(-c2nc3cc(NC(=O)c4cc(Br)ccc4Cl)ccc3o2)cc1	x	x	x	40µM*
CN1C[C@@H](NC(=O)c2ccc(-c3ccccc3)cc2)C[C@H]1c1nc(-c2ccc(Cl)cc2)no1	x	x	x	-20%
COc1ccc(-c2csc(N(CCCN(C)C)C(=O)c3ccccc3Cl)n2)cc1	x	2%	x	0%
O=C(O)c1cccc(CN2CC(CNc3ccccc3)C3(C2)CN(c2ccccc2)C3)c1 (stereo unspecified)	x	x	x	13%[176 µM]
FC(F)(F)c1cccc(N2CCN(C(=S)NC3CCCCC3)CC2)c1	-11%	-1%	0%	50µM*
Cc1ccc(C(=O)N2CCCN(c3cc(-c4ccc(Cl)cc4)[nH]n3)CC2)s1	x	x	x	34%
Cc1ccc(-c2cc(C(=O)N3CCCC(C(F)(F)F)C3)c3ccccc3n2)o1 (stereo unspecified)	-9%	-2%	0%	7.9µM*!
Clc1ccc(-c2nc3ccccn3c2Nc2ccc3c(c2)OCCO3)s1	x	x	x	25µM*
Cc1ccc(-c2ccccc2CN)c(C)c1	x	x	x	8%[12.5 µM]
Cc1c(C(=O)Nc2nccs2)nnn1-c1cccc(C(F)(F)F)c1	x	x	x	2%
O=C(c1cnn(Cc2ccccc2)c1)N1CCN(S(=O)(=O)c2cccc(Br)c2)CC1	x	x	x	-23%
Cc1ccc(F)cc1NC(=O)c1cc(-c2ccc[nH]2)n[nH]1	x	x	x	16µM*
CN1CCC(Cn2ccc3c(N4CCOCC4)nc(-c4ccc5cn[nH]c5c4)cc32)CC1	x	x	x	3%[176 µM]
COc1ccc(-c2cc([C@H]3[C@@H]4C=CCC[C@@]4(C)C(=O)N3Cc3ccccc3)ccc2F)cc1OC	-10%	-6%	-2%	11µM*
CN(C(=O)c1ccnc(-c2nnc3ccc(N4CCOCC4)nn23)c1)c1ccccc1	x	x	x	32µM*
O=C(c1cccc(C(F)(F)F)c1)N1CCCC1c1ccco1 (stereo unspecified)	x	x	x	-40%
Cc1ccc(NC(=O)c2cccc(NC(=O)/C=C/c3ccco3)c2)cc1C	1%	3%	3%	40µM*
COc1ccccc1/C=C/C1=NC(=C\C=C/c2ccccc2)/C(=O)O1	-11%	6%	-2%	45µM*
COc1ccc(C(=O)Oc2c(Sc3ccccc3)c(C)nn2-c2ccccc2)cc1OC	x	x	x	-19%
COc1ccc(OCc2cc(C(=O)NCCN3CCCC(O)C3)no2)c(Cl)c1 (stereo unspecified)	-20%	-1%	1%	323%
O=C(O)c1ccc(N/N=C/c2ccc(F)c(F)c2)cc1	-1%	2%	1%	u
CCN1/C(=C/c2cccc[n+]2C)Sc2ccc(OC)cc21	18%	-6%	1%	29%
COc1ccc(S(=O)(=O)CC(=O)c2cc3cc(Br)ccc3oc2=O)cc1	-4%	1%	3%	7.9µM*
SMILES	Eya2 phos inh	PTAP TSG101 blk	USP2a inh	ALOX12 inh
COC(=O)Nc1[nH]ncc1[N+](=O)[O-]	8%	1%	3%	35µM*
COc1ccc(-c2cc(C(F)(F)F)c(C#N)c(=O)[nH]2)cc1	2%	-1%	8%	-1%
N#Cc1ccc(CSc2ccccc2C(=O)Nc2ccc3c(c2)OCO3)cc1	x	x	x	28µM*
Cc1cc(C(F)(F)F)n2nc(C)c(-c3ccc(Cl)cc3)c2n1	0%	0%	-1%	-20%
COc1ccc(C2C(C#N)=C(N)Oc3cc(O)ccc32)cc1Cl (stereo unspecified)	1%	-3%	3%	32µM*
Cc1cccc(NC(=O)c2cc(-c3ccco3)nc3ccccc23)n1	-10%	-9%	0%	28µM*
Oc1ccccc1/C=N/n1c(COc2ccccc2)n[nH]c1=S	-3%	2%	-1%	20%
COc1ccc(S(=O)(=O)Nc2cccc(-c3ccc(N4CCCCC4)nn3)c2)c(OC)c1	x	x	x	11µM*
COc1ccc2cc(C(=O)N3CCN(c4ccccc4OC)CC3)[nH]c2c1	-4%	-13%	0%	16µM*
CC(=O)c1cccc(S(=O)(=O)Nc2cccnc2)c1	1%	-1%	1%	8.9µM*
CCCOc1ccc(C[N+](C)(C)C)cc1C[N+](C)(C)C	x	x	x	63µM*
COc1ccc(/C=C/C(=O)OCC(=O)Nc2ccc(Cl)c(S(=O)(=O)N(C)C)c2)cc1OC	-1%	-6%	-4%	0.79µM*
SC1CCCC1	x	x	x	1%[176 µM]
Cc1ncc(CO)c(/C=N/NC(=S)Nc2ccc(F)cc2)c1O	-3%	0%	1%	40µM*
CC(=O)Nc1ccc(NC(=O)c2nccnc2C(=O)O)cn1	2%	-4%	-5%	u
Cc1ccc(-c2cc(C(=O)N3CCN(c4ccc(F)cc4)CC3)c3ccccc3n2)o1	3%	-8%	2%	14µM*
C=CCNC(=S)NCC=C	-1%	-2%	3%	-9%
COc1cccc(-n2cc(C(=O)O)c3c2C(c2cccc(OC)c2OC)CC(=O)N3)c1 (stereo unspecified)	x	x	x	15%
CN(C)CC(C)(C)NC(=O)c1csc2nc(-c3cccc(C(F)(F)F)c3)cn12	x	x	x	38%
O=C(O)Cc1nc(-c2cccnc2)sc1-c1ccc(Br)cc1	3%	-1%	1%	28µM*
CCOc1ccc(C(=O)NC(=S)Nc2ccccc2N2CCCCC2)cc1[N+](=O)[O-]	-9%	0%	-2%	u
CC(=O)NC(=S)Nc1ccc(NC(=S)NC(=O)c2cccs2)cc1	-4%	-2%	4%	u
COc1ccc(OC(=O)C23CC4CC(CC(Cl)(C4)C2)C3)cc1	x	x	x	-33%
Cc1ccc2c(c1)c1c3n2CC(=C2C(=O)OC(C)(C)OC2=O)NC3CCC1 (stereo unspecified)	-8%	-9%	0%	11µM*
COc1cccc(CNC(=O)C(C)OC(C)=O)c1 (stereo unspecified)	x	x	x	-1%
SMILES	Eya2 phos inh	PTAP TSG101 blk	USP2a inh	ALOX12 inh
Cc1ccccc1S(=O)(=O)N1[C@@H](c2ccc(Br)cc2)C(C(=O)O)=CC[C@H]1c1ccc(Cl)cc1	-5%	1%	-13%	u
CC(=O)Nc1ccc(S(=O)(=O)N2CCN(C(C)CCc3ccccc3)CC2)cc1 (stereo unspecified)	-23%	-19%	-1%	5.6µM*
Cc1cc(C)n(-c2nc3c(c(=O)n(Cc4cccc5ccccc45)c(=O)n3C)n2C)n1	x	x	x	-5%
Cc1ccc(C)c(NC(=S)Nc2ncccc2C)c1	2%	3%	-2%	28µM*
COc1ccccc1/C=C/C(=O)NC(=S)N1CCN(C)CC1	1%	-3%	2%	-1%
CCOc1cc(CNc2ncc(-c3ccc(OC)cc3)n2C)ccc1O	14%	-1%	2%	1µM*
Cc1ccc(-n2nc3c(c2NC(=O)CC(C)C)CS(=O)C3)cc1 (stereo unspecified)	-5%	-9%	4%	40µM*
C[C@H](c1ccccc1)N1C[C@H](COCc2ccccc2)Oc2cc(N3CCC[C@H]3CO)ccc2S1(=O)=O	x	x	x	50µM*
S=C(NCc1ccco1)NCc1ccco1	x	1%	x	32µM*
CCNC(=O)[C@@H]1CCCN1[C@@H](C(=O)NC)c1ccccc1F	x	x	x	-9%[176 µM]
S=c1nc(-c2ccccc2Cl)[nH][nH]1	15%	1%	0%	16µM*
CCCS(=O)(=O)C(C)C(=O)O (stereo unspecified)	x	x	x	-50%
